The values that follow come from PubChem BioAssay (NCI).

About 83,000 compounds went through this panel and 20% of them were active in at least one assay; those are over-represented in the sample as a whole.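 Each cell line was grown in a 96-well plate and treated with one concentration of compound for 48 hours. Values below 10 were considered active.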 Values without a mark were called inactive. Active and inactive are the calls of the source.

For the experiment, the system named is NCI-H460 lung. Put plainly: NCI-60 one-dose screen, 48 h (100 = growth as untreated, 0 = no growth, -100 = all killed). The conditions noted are these: 10 µM unless noted.
`O=C(CCN1C(=O)/C(=C/c2ccc(F)cc2)SC1=S)N1CCOCC1`: the growth is 68.6%.
For `Cc1cc2nc3c4ccccc4n(CC4=NCCN4)c3nc2cc1C` the value was -84.1% (active); for `Cc1ccc(C(=O)NN2C(=O)/C(=C/C=C/c3ccc([N+](=O)[O-])o3)SC2=S)cc1`, -57.6% (active).
Consider `Cc1cc2nc3c([nH]c2cc1C)c1ccc(=O)cc1n3CCN(C)C`, for which the growth is 2.91% (active).
Consider `N/C(=N\c1nc2ccccc2s1)NC(=O)Nc1c(Cl)cccc1Cl`, for which the growth is 17.8%.
As for `Brc1ccc(-c2n(Cc3ccc4ccccc4c3)c(-c3ccccc3)c(-c3ccccc3)[n+]2Cc2ccc3ccccc3c2)cc1`, the figure is -81.3% (active); as for `C=C1CC[C@@H]2[C@]3(C)COC(c4cn[nH]c4-c4ccc(Br)cc4)O[C@@H]3CC[C@@]2(C)[C@@H]1C/C=C1/C(=O)OCC1O` (some centres undefined), -82.3% (active).
For `COc1ccc(-c2nc3cc(C)ccc3n2CC(=O)N=Nc2c(O)[nH]c3ccc(Br)cc23)cc1` the value was 8.15% (active); for `CC12CC[C@@H]3[C@]4(C)COC(c5cn[nH]c5-c5cccc(Br)c5)O[C@@H]4CC[C@@]3(C)[C@@H]1CC(C1=CCOC1=O)O2` (some centres undefined), 23.7%; for `COc1c(F)ccc(C(=O)Nc2ccc3nc(NC(=O)C4CCCN(S(=O)(=O)c5ccc(C#N)cc5)C4)sc3c2)c1F` (centres undefined), 96.8%.
For `COc1ccc2c(c1)c(-c1cc3nc(-c4cn(C)c5ncccc45)cc(N)n3n1)cn2C` the value was -25.5% (active).
Regarding `CC(=O)c1cc(C(=O)c2ccccc2)n2c1ccc1ccccc12`, the growth is 111%.
As for `COc1ccc2[nH]c(=O)c(CSc3nccc(-c4ccc(OC)c(OC)c4)n3)cc2c1`, the growth was 18.1%.
For `COc1ccc(NC(=O)Cn2c3c(sc2=O)[C@H]2[C@@H](O)[C@@H](O)[C@H](O)[C@@H]2CS3)cc1` the value was 108%.
As for `C=C1CCC2C3(C)COC(c4cccs4)OC3CCC2(C)C1CC(Sc1ccccc1)C1=CCOC1=O` (centres undefined), the figure is 107%; as for `CC1CN(c2oc(-c3ccc([N+](=O)[O-])cc3)nc2C#N)CC(C)O1` (centres undefined), 107%.
For `Cc1occc1C(=O)NN1C(=O)/C(=C/C=C/c2ccc([N+](=O)[O-])o2)SC1=S`, the growth was -51.6% (active).
For `N=C1N=C(SCc2nc3ccccc3[nH]2)NC(=O)/C1=C/c1ccc(Cl)cc1` the value was 102%; for `O=C(NN1C(=O)/C(=C/C=C/c2ccc([N+](=O)[O-])o2)SC1=S)c1ccccc1O`, -55.7% (active).
For `COc1ccc(-c2nc3cc(C)ccc3n2CC(=O)N=Nc2c(O)[nH]c3ccc(Cl)cc23)cc1` the value was 10.6%.
`COC1=C[C@]23CCC(=O)N2CCc2cc4c(cc2[C@@H]3[C@@H]1OC(=O)[C@H](C)O)OCO4`: the growth is -5.4% (active).
For `Cc1sc2c(c1C)C(c1ccc(Cl)cc1)=N[C@@H](CC(=O)NCCCCCNC(=O)COc1ccc(C3CCC(=O)NC3=O)cc1)c1nnc(C)n1-2` (some centres undefined) the value was 73%; for `N/C(=N\c1nc2ccccc2s1)NC(=O)Nc1ccc(Cl)cc1Cl`, -95.9% (active); for `CC1=C(C#N)C2=NNCC(c3ccccc3)=NN2C(c2ccccc2)=C1`, 111%.
